Laboratory results from PubChem BioAssay AID2284205 (EPA ToxCast).
The source made the active and inactive calls. Rule for the calls: active = hit-call score of the fitted dose curve at least 0.9, where 1 is the maximum; inactive = score below 0.9.

Target: Peroxisome proliferator-activated receptor gamma (Homo sapiens) (UniProt P37231)
Experiment: ERF_TW_NR_hPPARG: Eurofins (ERF) Nuclear Receptor (NR) Radioligand Binding LeadHunter Assay for human Peroxisome Proliferator-activated Receptor gamma (PPARg) Agonism, conducted at Taiwan lab site
Description: ERF_TW_NR_hPPARG is a biochemical, single-readout assay that uses extracted gene-proteins in a cell-free assay. Measurements were taken 24 hour after chemical dosing in a 96-well plate. See PPARgamma Human NHR Binding (Agonist Radioligand) Assay, Panlabs.ERF_TW_NR_hPPARG is an assay component calculated from the ERF_TW_NR_hPPARG assay. It is designed to measure radioligand binding using a type of binding reporter as detected by scintillation counting with radiometry technology.Data from the assay component ERF_TW_NR_hPPARG was analyzed at the assay endpoint, ERF_TW_NR_hPPARG, in the positive analysis fitting direction relative to DMSO as the negative control and baseline of activity. Using a type of binding receptor, gain-of-signal activity can be used to understand changes in binding receptor as they relate to gene PPARG.To generalize the intended target to other relatable targets, this assay endpoint is annotated to the nuclear receptor intended target family, where the subfamily is non-steroidal.
Human recombinant PPARgamma-LBD expressed in insect cells are used in modified Tris-HCl buffer pH 7.2. A 0.03 ug aliquot is incubated with 5 nM [3H]Rosiglitazone and 1 ug anti-GST antibody for 24 hours at 4C. Non-specific binding is estimated in the presence of 10 uM rosiglitazone. Receptors are counted to determine [3H]Rosiglitazone specifically bound. […]

Peroxisome proliferator-activated receptor gamma (Homo sapiens), sequence (P37231 whole entry, looked up): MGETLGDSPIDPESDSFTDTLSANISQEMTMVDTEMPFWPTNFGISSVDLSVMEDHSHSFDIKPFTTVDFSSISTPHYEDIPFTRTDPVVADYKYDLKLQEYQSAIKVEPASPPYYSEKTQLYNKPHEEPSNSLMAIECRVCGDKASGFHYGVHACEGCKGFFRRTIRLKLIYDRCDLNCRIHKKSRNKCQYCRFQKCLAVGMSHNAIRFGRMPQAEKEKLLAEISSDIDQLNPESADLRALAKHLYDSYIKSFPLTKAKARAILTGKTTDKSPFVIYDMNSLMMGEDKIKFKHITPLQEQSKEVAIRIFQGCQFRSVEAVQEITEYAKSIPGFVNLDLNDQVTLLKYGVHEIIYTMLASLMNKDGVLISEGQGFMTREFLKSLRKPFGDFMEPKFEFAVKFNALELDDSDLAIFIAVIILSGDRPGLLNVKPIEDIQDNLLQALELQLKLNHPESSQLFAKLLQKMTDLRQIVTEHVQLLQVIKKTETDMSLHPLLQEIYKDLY

SMILES	AC50
O=C(O)C(F)(F)C(F)(F)C(F)(F)C(F)(F)C(F)(F)C(F)(F)C(F)(F)C(F)(F)F	18.6 µM (active)
COC(=O)C(F)(F)C(F)(F)OC(F)(C(F)(F)F)C(F)(F)OC(F)=C(F)F (configuration not stated)	3.72 µM (active)
